gsp antag = antagonizes gsp, the McCune-Albright syndrome mutation; Potency, µM (doses to about 76.9 µM), for inactives: at the highest dose activity change, negative = inhibition, hits mostly inhibitors; AID 624288; actives 0.4% (n = 340,000); gsp-mutant cells, cAMP HTRF, 30 min; calls by dose curve; cell line not stated here;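 further: intracellular cAMP measured with PDE inhibitor Ro 20-1724 present during compound exposure; potency means the concentration at half of the fitted maximal effect; on the % scale 0 is the no-effect control and ±100 the full control effect; nearly all actives have a fitted effect of over 65% in size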
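G418-selected cells were plated in DMEM/10% FBS for 16-24 h at 37C, then treated with compounds plus the PDE inhibitor […] (300 uM solution added) for 30 min at 37C. Intracellular cAMP was measured by HTRF after 30 min lysis at room temperature.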
ClpP mod = qHTS Assay for Activators of ClpP; ATP-dependent Clp protease proteolytic subunit (Bacillus subtilis (strain 168)), P80244; actives 1.9% (n = 340,000); AID 651965, 2013; purified B. subtilis ClpP, FRET peptide cleavage, 20 min; Potency, µM (top dose mostly 57.5 µM), inactives show at the highest dose activity change, negative = active; active means well fitted falling curve with a large enough effect; inconclusive means small, poorly fitted or top-dose-only effect; inactive means no such curve, though single readings can be large or run the other way; further: potency means the concentration at half of the fitted maximal effect; the source files actives as falling curves though it sought activators and does not explain the sign; nearly all actives have a fitted effect of over 65% in size
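Purified B. subtilis ClpP, 10 microg/mL final in Tris/HCl pH8 with KCl, BSA, glycerol and Tween-20, cleaved an Abz/nitrotyrosine-quenched decapeptide. Fluorescence (ex 320, em 430) was read at 0 and 20 min at room temperature. Delta was normalized to 5.8 microM ADEP and DMSO/no-enzyme controls.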
RXFP1 antagonist = antagonists of human relaxin receptor RXFP1; Q9HBX9; actives 0.59% (n = 350,000); HEK293-RXFP1, relaxin-stimulated cAMP HTRF, 30 min; hits give low values; activity change, negative = inhibition, % at 57.5 µM; AID 1259400;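 active means activity change of -60% or lower, but not beyond a set lower limit; inconclusive means change between -60% and -40%, or beyond the set limit; inactive means change above -40%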; further: on the % scale 0 is the no-effect control and ±100 the full control effect
Target sequence (Q9HBX9 whole entry, looked up): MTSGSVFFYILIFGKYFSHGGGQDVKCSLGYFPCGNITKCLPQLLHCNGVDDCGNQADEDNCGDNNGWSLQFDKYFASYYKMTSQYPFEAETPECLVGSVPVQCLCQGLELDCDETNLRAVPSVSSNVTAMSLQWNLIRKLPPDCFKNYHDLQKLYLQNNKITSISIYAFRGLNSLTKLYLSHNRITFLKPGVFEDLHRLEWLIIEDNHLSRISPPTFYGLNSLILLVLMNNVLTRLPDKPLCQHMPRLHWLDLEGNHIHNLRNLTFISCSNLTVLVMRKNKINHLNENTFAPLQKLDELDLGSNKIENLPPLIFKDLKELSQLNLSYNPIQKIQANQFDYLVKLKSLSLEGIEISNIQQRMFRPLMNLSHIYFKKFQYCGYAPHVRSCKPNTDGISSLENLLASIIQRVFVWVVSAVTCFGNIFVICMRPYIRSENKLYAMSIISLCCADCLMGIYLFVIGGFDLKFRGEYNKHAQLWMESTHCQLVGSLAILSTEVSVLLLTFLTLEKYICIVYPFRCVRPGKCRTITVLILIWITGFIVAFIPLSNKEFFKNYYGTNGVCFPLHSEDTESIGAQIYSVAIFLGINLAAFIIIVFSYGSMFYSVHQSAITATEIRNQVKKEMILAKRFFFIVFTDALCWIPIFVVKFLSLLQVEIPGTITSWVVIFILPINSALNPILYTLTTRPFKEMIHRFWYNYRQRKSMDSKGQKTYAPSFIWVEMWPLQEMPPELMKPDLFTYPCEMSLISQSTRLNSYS
RXFP1 agonist = activates the human relaxin receptor RXFP1; Potency, µM (highest dose often 57.5 µM), for the others: top-dose activation, actives largely listed as activators; actives 0.3% (n = 370,000); HEK293T-RXFP1 cAMP TR-FRET, 30 min; response scale: percent of porcine relaxin response, buffer zero; active means well fitted activation curve with a large enough effect; inconclusive means small, poorly fitted or top-dose-only effect; further: potency means the concentration at half of the fitted maximal effect; on the % scale 0 is the no-effect control and ±100 the full control effect; nearly all actives have a fitted effect of over 60% in size
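Agonist response is measured as cAMP accumulation in an RXFP1-transfected HEK293T line under PDE4 inhibition. Values are scaled between buffer-only and 29 nM porcine relaxin, and EC50s come from standard Hill equation fits.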
gsp agonist = activates gsp, the McCune-Albright syndrome mutation; gsp mutant cells, cAMP HTRF, 30 min; Potency, µM (doses to about 76.9 µM), inactives show top-dose activation (cAMP increase), usual class: activators; actives 0.13% (n = 340,000); AID 624287; active means well fitted activation curve with a large enough effect; inconclusive means small, poorly fitted or top-dose-only effect, or another doubt; inactive means no such curve, though single readings can be large or run the other way; cell line not stated here;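 further: phosphodiesterase inhibitor Ro 20-1724 added with compounds to block cAMP breakdown; potency means the concentration at half of the fitted maximal effect; nearly all actives have a fitted effect of over 60% in size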
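Cells in DMEM/10% FBS with G418 were pretreated with compounds in DMSO plus […] (300 uM stock) for 30 min at 37C. cAMP was measured by HTRF (cAMP-d2 plus anti-cAMP antibody-K) after 30 min at room temperature.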
Akt phos inh = inhibitors of Akt phosphorylation; activity change, % for hits at 50 µM; actives 0.32% (n = 360,000); Neuro2A IGF-stimulated pAkt S473 HTRF, 20 min; hits give low values; in the data active means activity change below about -80%; inconclusive means mostly about -51% to -80%; further: on the % scale 0 is the no-effect control and ±100 the full control effect
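Neuro2A cells (4,500/well, DMEM with 0.5% FBS) were treated with compound at a single 50 µM final concentration, stimulated with 6 nM IGF for 20 min at 37 °C, and lysed. Phospho-Akt Ser473 was read by HTRF as 665/615 ratio ×10^4.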
The depositor's hits bear a star; [ ] = dose if it differs, or a comment. Hits are enriched below; roughly 2.7% of the tested compounds scored in any of these assays.

For O=C(Cn1c(-c2cccs2)cc2cc(Cl)ccc21)N1CCN(c2ccccc2F)CC1 the results were ClpP mod 13µM*, RXFP1 antagonist 2 and RXFP1 agonist 6%.
For COCCN(C(=O)COC(=O)c1ccc2c(c1)OCO2)c1c(N)n(Cc2ccccc2)c(=O)[nH]c1=O the results were ClpP mod -12%, RXFP1 antagonist -3, gsp agonist -73% and Akt phos inh inactive.
`COc1cccc(NC(=O)Cn2c3ccc(OC)cc3c3nc4n(c(=O)c32)CCS4)c1` gave gsp antag 0%, ClpP mod 5%, RXFP1 antagonist 4, RXFP1 agonist 10µM*, gsp agonist inconclusive and Akt phos inh inactive.
For CCCCc1nn2c(=O)cc(COC(=O)CNC(=O)c3ccccc3C)nc2s1 the results were ClpP mod -4% and RXFP1 agonist 27%.
Screening CCOC(=O)c1cc(S(=O)(=O)Nc2cc(F)ccc2C)[nH]n1 returned ClpP mod 0% and RXFP1 agonist 5%.
`Cc1cc(C)nc(SCc2ccc(C(=O)NNC(=O)Nc3cccc(Cl)c3)cc2)n1` gave gsp antag -5%, ClpP mod 35µM*, RXFP1 antagonist 2, RXFP1 agonist -2%, gsp agonist -2% and Akt phos inh inactive.
For Cc1cccc(N2CCN(CCNC(=O)Nc3ccc(Cl)cc3)CC2)c1C the results were ClpP mod 1%, RXFP1 antagonist -5 and RXFP1 agonist 0%.
`O=C(CS(=O)(=O)c1ccc(Cl)cc1)Nc1nnc(-c2cccs2)o1` gave gsp antag 1%, ClpP mod -13%, RXFP1 antagonist -75*, RXFP1 agonist 3%, gsp agonist inconclusive and Akt phos inh inactive.
For CCN(CC)c1nc(N)c2c(N)nc3c(c2c1C#N)CC(c1ccccc1)O3 (configuration not stated) the results were gsp antag -9%, ClpP mod 28µM*, RXFP1 antagonist -12, RXFP1 agonist 0%, gsp agonist 5% and Akt phos inh inactive.
For C#CCN(C[C@@H]1[C@@H](OC(=O)NCC2CCCCC2)[C@@H](OC(=O)NCC2CCCCC2)Cn2c(=O)n(CCCCCC)c(=O)n21)S(=O)(=O)c1ccc(C)cc1 the results were ClpP mod -1%, RXFP1 antagonist 4, gsp agonist 25% and Akt phos inh inactive.
CC(C)(C)n1nnnc1C(c1cc2ccccc2o1)N1CCOCC1 (configuration not stated) was read as ClpP mod -6% and Akt phos inh inactive.
Screening CN(CCN(C)c1nc(-c2cccs2)nc2ccccc12)C(=O)OC(C)(C)C returned ClpP mod -10%.
`N#Cc1ccccc1NC(=O)C(=O)NCC(c1cccnc1)N1CCN(c2ccccc2)CC1` (configuration not stated) gave ClpP mod -1%, RXFP1 antagonist -11 and RXFP1 agonist 4%.
Cc1cc(C)cc(N(CC(=O)N/N=C/c2ccncc2)S(=O)(=O)c2ccccc2)c1 was read as gsp antag -23%, ClpP mod 6.3µM*, RXFP1 antagonist 0, RXFP1 agonist -1%, gsp agonist 7% and Akt phos inh inactive.
For Cc1nc2c(C(=O)NCc3cccs3)cnn2c(C)c1Cc1ccccc1 the results were RXFP1 agonist 2%.
`Cc1ccc(S(=O)(=O)N2CCOCC2)cc1NC(=O)CSc1nnnn1C1CC1` gave ClpP mod 0%, RXFP1 antagonist 5, gsp agonist -4% and Akt phos inh inactive.
Screening COc1ccc(CCC(=O)O)cc1 returned ClpP mod 1%.
CSc1nc2nc(C)cc(-c3ccccc3)n2n1 was read as gsp antag 15%, ClpP mod inconclusive, RXFP1 antagonist -14, RXFP1 agonist 0%, gsp agonist 21% and Akt phos inh inactive.
`O=C(CCN1C(=O)NC2(CCCC2)C1=O)Nc1ccc(-c2nc3ccccc3s2)cc1` gave gsp antag -9%, ClpP mod 20µM*, RXFP1 antagonist -34, RXFP1 agonist 4%, gsp agonist -2% and Akt phos inh inactive.
For COc1ccc2c(C)c(Cc3ccccc3)c(=O)oc2c1OC the results were gsp antag 10%, ClpP mod 4%, RXFP1 antagonist 1, RXFP1 agonist 1%, gsp agonist -22% and Akt phos inh inactive.
For O=c1c2ccccc2nc(SCc2nnc(-c3ccccc3)o2)n1-c1ccc(F)cc1F the results were gsp antag 15%, ClpP mod 25µM*, RXFP1 antagonist -3, RXFP1 agonist 0%, gsp agonist -4% and Akt phos inh inactive.
Cc1ccc(Nc2nc3ccc(C)cc3nc2-n2nc(C)cc2C)c(C)c1 was read as ClpP mod -6%, RXFP1 antagonist -8 and RXFP1 agonist 12%.
`Cc1ccc2oc(-c3ccc(C)c(NC(=O)COc4ccc(Cl)cc4)c3)nc2c1` gave ClpP mod 4%.
`CCN(c1ccccc1)S(=O)(=O)c1cccc(C(=O)N2CCN(S(=O)(=O)c3ccccc3)CC2)c1` gave gsp antag -28%, ClpP mod 28µM*, RXFP1 antagonist 5, RXFP1 agonist -1%, gsp agonist 6%[15.4 µM] and Akt phos inh inactive.
For O=C(c1cnc(-c2ccccc2)s1)c1ccc(Cl)cc1Cl the results were gsp antag 12%, ClpP mod -2%, RXFP1 antagonist 12, RXFP1 agonist 4%, gsp agonist inconclusive and Akt phos inh inactive.
COc1ccc(CNC(=O)Cn2cnc3c(=O)n(C)c(=O)n(C)c32)cc1 was read as gsp antag 6%, ClpP mod -1%, RXFP1 antagonist 14, RXFP1 agonist 18%, gsp agonist 18µM* and Akt phos inh inactive.
`CCOc1ccccc1NC(=O)CCNC(=O)Cn1ccc2ccccc2c1=O` gave gsp antag 9%, RXFP1 antagonist -10, RXFP1 agonist -2%, gsp agonist -5% and Akt phos inh inactive.
For O=C(c1cccc(N2C(=O)C3C4C=CC(C4)C3C2=O)c1)N1CCN(c2ccccc2F)CC1 (configuration not stated) the results were gsp antag 2%, ClpP mod 0%, RXFP1 antagonist -17, RXFP1 agonist 1%, gsp agonist 23% and Akt phos inh inactive.
CN(CC(=O)O)c1ccc(C=O)cc1 was read as ClpP mod -11%.
`CSc1nc(SCC(=O)NC(c2ccccc2)c2ccccc2)c2c3c(sc2n1)CN(C)CC3` gave gsp antag -4%, ClpP mod 28µM*, RXFP1 antagonist -4, RXFP1 agonist 3%, gsp agonist 7% and Akt phos inh inactive.
